Data from PMC4666376, “Characterisation of aptamer–target interactions by branched selection and high-throughput sequencing of SELEX pools”.

What was measured:
[1] = biological target: T1, PAI-1 wild type, active (human, UniProt P05121 24-402); experiment: branched SELEX with high-throughput sequencing; PAI-1 immobilised on monoclonal anti-PAI-1 antibody mAb-1; HBS (10 mM HEPES pH 7.4, 140 mM NaCl), 2 mM MgCl2, 2 mM CaCl2, 0.1% BSA; RNA pool 100 nM; PAI-1 captured on antibody-coated wells; 45 min; binding temperature not stated (PAI-1 capture at room temperature); high values mean tight binding; conditions: protein: recombinant; tags: N-terminal His6; structured_RNA; 2'-F pyrimidines
T1 sequence (P05121 24-402): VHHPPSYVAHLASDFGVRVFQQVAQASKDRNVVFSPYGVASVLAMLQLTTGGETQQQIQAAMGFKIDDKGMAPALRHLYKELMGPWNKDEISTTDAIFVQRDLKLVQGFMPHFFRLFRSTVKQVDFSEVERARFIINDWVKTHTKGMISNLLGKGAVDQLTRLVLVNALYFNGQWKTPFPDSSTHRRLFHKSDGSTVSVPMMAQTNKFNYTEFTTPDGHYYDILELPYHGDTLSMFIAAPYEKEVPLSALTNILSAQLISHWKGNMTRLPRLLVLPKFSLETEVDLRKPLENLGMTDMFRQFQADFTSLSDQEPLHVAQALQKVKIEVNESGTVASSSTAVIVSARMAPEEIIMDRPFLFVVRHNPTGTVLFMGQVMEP

[2] = biological target: T1, PAI-1 wild type, active; experiment: branched SELEX with high-throughput sequencing; PAI-1 immobilised on polyclonal anti-PAI-1 antibody; HBS (10 mM HEPES pH 7.4, 140 mM NaCl), 2 mM MgCl2, 2 mM CaCl2, 0.1% BSA; RNA pool 100 nM; PAI-1 captured on antibody-coated wells; 45 min; binding temperature not stated (PAI-1 capture at room temperature); high values mean tight binding; conditions: protein: recombinant; tags: N-terminal His6; structured_RNA; 2'-F pyrimidines
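Also: Pool frequency after one selection round with this target divided by frequency before selection.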

| Sequence | binding signal [1] | binding signal [2] |
| --- | --- | --- |
| GGGGCCACCAACGACAUUCCAAGAUCACUUGGACCGUGUAUUAAGUACAGUUCGUUGAUAUAAAUAGUGCCCAUGGAUC | 4.62 enrichment factor |  |
| GGGGCCACCAACGACAUUUGCACACCACGUAGGCAAAUUGCCGAUCGUGCUAUGUUGAUAUAAAUAGUGCCCAUGGAUC | 1.3 enrichment factor |  |
| GGGGCCACCAACGACAUUCAGGCCGUAGGAUGUUAUAUCCGAUCCUGAUCUUCGUUGAUAUAAAUAGUGCCCAUGGAUC |  | 1.4 enrichment factor |
| GGGGCCACCAACGACAUUUACCGUCUGGGUAACCUUGUACGAUAGUACAGUUCGUUGAUAUAAAUAGUGCCCAUGGAUC | 1.53 enrichment factor | 1.31 enrichment factor |
| GGGGCCACCAACGACAUUAACAACCCGUAGACGUCAUCGUCGAUCGCGUUAGUGUUGAUAUAAAUAGUGCCCAUGGAUC | 1.35 enrichment factor |  |
| GGGGCCACCAACGACAUUGCCGUAGUGCAGGGUUGCUUGCAUGAUCAAUUGUUGUUGAUAUAAAUAGUGCCCAUGGAUC |  | 2.1 enrichment factor |
| GGGGCCACCAACGACAUUUCGCAGCUUCGUAGUACAGGCGCAAGUUGACACAUGUUGAUAUAAAUAGUGCCCAUGGAUC |  | 1.47 enrichment factor |
